VDR inhibitor: Inhibitors of the vitamin D receptor (VDR): qHTS | VDR-SRC2-3 peptide fluorescence polarization, 2 h | Potency, µM, usual class: inhibitors | 400,000 compounds, 0.93% hits
Target sequence (P11473 whole entry, looked up): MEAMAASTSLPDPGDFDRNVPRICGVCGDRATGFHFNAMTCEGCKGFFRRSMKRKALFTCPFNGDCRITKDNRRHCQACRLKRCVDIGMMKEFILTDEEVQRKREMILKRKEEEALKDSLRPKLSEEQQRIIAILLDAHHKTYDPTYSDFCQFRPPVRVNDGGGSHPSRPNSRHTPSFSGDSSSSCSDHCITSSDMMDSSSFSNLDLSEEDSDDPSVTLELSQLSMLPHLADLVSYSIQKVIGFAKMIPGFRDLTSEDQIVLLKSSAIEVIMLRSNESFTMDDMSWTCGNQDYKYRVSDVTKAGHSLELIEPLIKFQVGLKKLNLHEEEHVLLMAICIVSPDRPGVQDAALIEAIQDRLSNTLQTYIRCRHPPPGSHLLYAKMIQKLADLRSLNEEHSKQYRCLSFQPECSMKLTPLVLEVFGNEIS
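Two reagent solutions held at 4 deg C in the dark were dispensed, compounds pinned at 23 nl, and the mixture incubated 2 h at room temperature. Read-out: fluorescence polarization of VDR–SRC2-3 peptide binding.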
Sfp PPTase inh: qHTS Assay for Inhibitors of Bacillus subtilis Sfp phosphopantetheinyl transferase (PPTase); 4'-phosphopantetheinyl transferase ffp (Bacillus subtilis), Q9F4F7; Biochemical Sfp PPTase activity, qHTS; Potency, µM, hits mostly inhibitors; 310,000 compounds, 3.5% hits;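 note: the enzyme is Sfp with the accession as filed and its product quenches rhodamine fluorescence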
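With Hepes-Na pH 7.6 buffer containing 10 mM MgCl2, Sfp (15 nM) modified BHQ-2-YbbR (12.5 uM) using rhodamine-CoA (5 uM). Two reads 30 minutes apart at 525/598 nm yielded each well's rate.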
CCT modulator: High-Throughput Screening for Modulators of Cytosolic Chaperonin Activity | purified chaperonin ATPase assay, HTRF ADP detection, 30 min | activity change, % (no concentration beside the values), hits read low | 360,000 compounds, 0.3% hits | AID 651819, 2012; in the data active = activity change below about -30%
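Nucleotide hydrolysis assay: TRiC at 20–40 nM final (set by batch activity) with 10 uM ATP, 30 min at 37 °C, in presence of 76 uM compound. Detection by competitive ADP HTRF, 30 min ambient.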
PLK1 PBD inh: qHTS for Inhibitors of PLK1-PDB (polo-like kinase 1 - polo-box domain): Primary Screen; Serine/threonine-protein kinase PLK1 (Homo sapiens), P53350; Plk1 PBD binding of FITC phosphopeptide, fluorescence polarization; Potency, µM, most hits filed as inhibitors; 360,000 compounds, 2.8% hits; note: series mostly up to about 57 µM; nearly all actives have a fitted effect of over 65% in size
Mm-Cpn inhibitor: Inhibitors of TCP-1 ring complex (TRiC) of Methanococcus maripaludis (MmCpn): qHTS; 330,000 compounds, 0.031% hits; purified Mm-Cpn ATPase, ADP Transcreener TR-FRET; Potency, µM (titrated, usually from 76.9 µM), usual class: inhibitors; note: nearly all actives have a fitted effect of over 80% in size
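Eu-cryptate anti-ADP/ADP-d2 competition gives a ratio inversely related to ADP. Enzyme at 25 nM was pre-exposed to compound for 10 min, then given 10 uM ATP for 30 min, 37°C throughout.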
G9a inh: qHTS Assay for Inhibitors of Histone Lysine Methyltransferase G9a; Histone-lysine N-methyltransferase EHMT2 (Homo sapiens), Q96KQ7; G9a H3K9 monomethylation, AlphaScreen, 2 h; Potency, µM (doses to about 102 µM), hits mostly inhibitors; 350,000 compounds, 8.8% hits; note: nearly all actives have a fitted effect of over 75% in size
Target sequence (Q96KQ7 913-1193 limits assumed): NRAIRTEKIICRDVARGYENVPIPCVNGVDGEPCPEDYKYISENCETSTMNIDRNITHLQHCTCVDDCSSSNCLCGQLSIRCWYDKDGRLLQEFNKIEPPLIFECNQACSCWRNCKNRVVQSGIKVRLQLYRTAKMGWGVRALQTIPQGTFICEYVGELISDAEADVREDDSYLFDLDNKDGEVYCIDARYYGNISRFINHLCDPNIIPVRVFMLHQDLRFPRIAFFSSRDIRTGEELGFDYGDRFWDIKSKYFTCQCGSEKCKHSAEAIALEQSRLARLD
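Enzyme 20 nM + cpd, 15 min RT; add b-H3K9 pep 500 nM / SAM 20 uM; 2 h RT; anti-H3K9me1 Ab 0.5 ug/mL + SA donor / anti-rabbit acceptor beads 20 ug/mL each, 10 min; AlphaScreen read.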
Of the large screens only hits and unclear results are named; the others gave an inactive call; ! = a repeat was not active. Sampled rows, rich in hits. Any-hit rate of the full collection: about 10%. Unless noted, calls come from the whole dose curve; as a rule, active = well fitted curve in the direction sought with a large enough effect; inconclusive = small, poorly fitted or top-dose-only effect, or another doubt; inactive = no such curve, though single readings can be large; an effect the other way counts as inactive or inconclusive.

CN1CCc2c(sc(NC(=O)c3ccc([N+](=O)[O-])o3)c2C(N)=O)C1	G9a inh 35.5µM
CN(C)S(=O)(=O)c1ccc(NC(=O)Cc2ccc(S(=O)(=O)N3CCOCC3)s2)cc1	G9a inh 56µM
CC1CCN(CC(=O)Nc2ccc(N3CCCCCC3)cc2)CC1	G9a inh 10µM
CC(=O)c1ccc(N2CCN(S(=O)(=O)c3cccc4nsnc34)CC2)cc1	PLK1 PBD inh 27µM
COc1ccc(N2CCN(C(=O)C(=O)c3c(C)[nH]c4ccccc34)CC2)cc1	G9a inh 40µM
O=c1c2c(nc3cc(-c4cccc(F)c4)[nH]n13)CCC2	PLK1 PBD inh 24µM
CCCCCC(=O)NC(NC(=S)NC1CCS(=O)(=O)C1)C(Cl)(Cl)Cl (configuration not stated)	G9a inh 25µM
CC(=O)Nc1ccccc1-c1nc2ccccc2n(C(C)C(=O)Nc2cc(Cl)ccc2C)c1=O (configuration not stated)	none (no result: Sfp PPTase inh, CCT modulator, PLK1 PBD inh, Mm-Cpn inhibitor)
COC(=O)[C@H]1Cc2c([nH]c3ccccc23)[C@H](c2ccccc2)N1	none
O=C1CSc2cc(Cl)ccc2N1	VDR inhibitor inconclusive, PLK1 PBD inh 11µM (no result: Sfp PPTase inh, Mm-Cpn inhibitor, G9a inh)
COc1ccc2oc(=O)c(-c3csc(Nc4cccc(O)c4)n3)cc2c1	Sfp PPTase inh inconclusive
Cn1c(=O)c2c(nc3n2CC(O)CN3c2ccc(O)cc2)n(C)c1=O (configuration not stated)	G9a inh 79µM
Cc1cc(C)c(OCCCn2ccnc2)c(C)c1	none
COc1ccc(OCC(O)CN2CCN(Cc3ccc4c(c3)OCO4)CC2)cc1 (configuration not stated)	G9a inh 20µM
COc1ccc(/C=N/n2c(-c3ccc(C)cc3)n[nH]c2=S)cc1OC	G9a inh 0.4µM
Cc1cccc(C(=O)NC2(C(F)(F)F)N=C(c3ccccc3)N(Cc3ccccc3)C2=O)c1 (configuration not stated)	none (no result: Sfp PPTase inh, CCT modulator, PLK1 PBD inh, Mm-Cpn inhibitor)
CC(C)Cc1nc(S(=O)(=O)c2ccc(Cl)cc2)c(N2CCOCC2)o1	Sfp PPTase inh 39.8µM, G9a inh inconclusive
Cc1nnc(N2C(=O)c3oc4ccccc4c(=O)c3C2c2ccc(F)cc2)s1 (configuration not stated)	none (no result: Sfp PPTase inh, CCT modulator, PLK1 PBD inh, Mm-Cpn inhibitor)
Cc1cc(N2CCN(C)CC2)nc2ccc(NC(=O)Nc3ccccc3Cl)cc12	G9a inh inconclusive (no result: Sfp PPTase inh, CCT modulator, PLK1 PBD inh, Mm-Cpn inhibitor)
Nc1ncnc2nc(SCC(=O)Nc3cccc(C(F)(F)F)c3)[nH]c12	G9a inh 35.5µM
CC1CCN(Cc2c(C(=O)O)nnn2-c2nonc2N)CC1	G9a inh 50.1µM
CCn1c(-c2ccccc2)c(C(=O)CCl)c2ccccc21	VDR inhibitor inconclusive, PLK1 PBD inh inconclusive, G9a inh inconclusive
COC(=O)c1ccc(-c2noc(CN3CCCCC3c3nccn3C)n2)cc1 (configuration not stated)	none
Cc1cccc(-c2cc3nc(C)cc(NCCCn4ccnc4)n3n2)c1	PLK1 PBD inh 24µM, G9a inh inconclusive
C[C@]12CCC(=O)C=C1CC[C@@H]1[C@H]2[C@@H](O)C[C@@]2(C)[C@H]1CC[C@]2(O)C(=O)CO	none (no result: CCT modulator, PLK1 PBD inh, Mm-Cpn inhibitor)
COc1ccc(Cn2c(-c3ccco3)nc3oc4ccccc4c(=O)c3c2=O)cc1	G9a inh inconclusive
CCOc1cc(C2C(C(=O)Nc3ccccc3)=C(C)Nc3ncnn32)cc(Br)c1O (configuration not stated)	G9a inh 10µM (no result: Sfp PPTase inh, CCT modulator, PLK1 PBD inh, Mm-Cpn inhibitor)
Cc1cc(S(=O)(=O)NCCc2csc(-c3cccc(F)c3)n2)ccc1F	none (no result: Sfp PPTase inh, CCT modulator, PLK1 PBD inh, Mm-Cpn inhibitor)
CCCCCCC(=O)N(O)C1CC(=O)N(c2ccc(Cl)cc2)C1=O (configuration not stated)	VDR inhibitor inconclusive, Sfp PPTase inh 25.1µM, PLK1 PBD inh inconclusive (no result: G9a inh)
CC(=O)c1cccc(NC(=O)CCc2c(C)nc3nc(CN)nn3c2C)c1	G9a inh 15.8µM (no result: Sfp PPTase inh, CCT modulator, PLK1 PBD inh, Mm-Cpn inhibitor)
COc1cc(C)c(CC/C(C)=C/C=C/C(C)=O)c(C)c1C	VDR inhibitor 79µM, Sfp PPTase inh inconclusive (no result: CCT modulator, PLK1 PBD inh, Mm-Cpn inhibitor, G9a inh)
COCCN1C(=O)N(c2cccc(OC)c2)C(=O)C1CC(=O)Nc1ccccc1 (configuration not stated)	none (no result: Sfp PPTase inh, CCT modulator, PLK1 PBD inh, Mm-Cpn inhibitor)
CCc1cccc(C)c1NC(=O)C1CCN(S(=O)(=O)c2c(C)noc2/C=C/c2c(C)cc(C)cc2C)CC1	none (no result: Sfp PPTase inh, CCT modulator, PLK1 PBD inh, Mm-Cpn inhibitor)
CCOc1ccc2[nH]c(=O)c(CN(CCN3CCCC3)C(=S)Nc3ccccc3OCC)cc2c1	none
CC(=O)c1sc(N/N=C2\CC3CCC2(C)C3(C)C)nc1C (configuration not stated)	Sfp PPTase inh 28µM, PLK1 PBD inh inconclusive (no result: G9a inh)
CCC(C)Sc1nc2c(c(=O)[nH]c(=O)n2C)n1CCc1ccccc1 (configuration not stated)	none
CN(c1ccccc1)c1ccc(/C=C(\CCC(=O)O)c2nc3ccccc3s2)cc1[N+](=O)[O-]	PLK1 PBD inh 24µM, G9a inh inconclusive
CCOC(=O)c1sc(=S)sc1SCc1cccc(C(F)(F)F)c1	G9a inh 31.6µM
COc1cc(-c2cc(C(=O)Nc3ccc(S(N)(=O)=O)cc3)c3ccccc3n2)cc(OC)c1OC	none
CN1CC[C@H](CN2c3ccccc3Sc3ccccc32)C1	G9a inh 16µM (no result: CCT modulator, PLK1 PBD inh, Mm-Cpn inhibitor)
Cc1ccc(S(=O)(=O)n2nc(C)c(C#N)c2N)cc1	VDR inhibitor inconclusive, PLK1 PBD inh 26.7µM, G9a inh inconclusive
CC1CCC2C(=O)OC(CO)CN2C1c1ccc(Br)cc1 (configuration not stated)	none (no result: VDR inhibitor, CCT modulator, PLK1 PBD inh, Mm-Cpn inhibitor, G9a inh)
COc1ccc(/C=C2/C(=O)N(c3nc4ccccc4s3)N=C2CSc2ccc(Cl)cc2)cc1	PLK1 PBD inh 8.44µM, Mm-Cpn inhibitor inconclusive
CN1CCc2nc3sc(C(=O)Nc4c(F)cccc4F)c(N)c3cc2C1	G9a inh 16µM (no result: Sfp PPTase inh, CCT modulator, PLK1 PBD inh, Mm-Cpn inhibitor)
Cn1nc([N+](=O)[O-])nc1N1CCOCC1	CCT modulator -43.8
CC(C)(C)c1nnc(N/N=C/c2ccccc2O)n(N)c1=O	none
O=C(COC(=O)c1cc(Cl)nc(Cl)c1)NCc1ccc2c(c1)OCO2	none (no result: Sfp PPTase inh, G9a inh)
COc1cccc2sc3ccc(C#CC4(N)CCCCC4)cc3c(=O)c12	Sfp PPTase inh 79µM (no result: G9a inh)
Cc1cccc2cc(C(c3nnnn3Cc3ccccc3)N3CCN(C)CC3)c(=O)[nH]c12 (configuration not stated)	none
CCO/C(C)=N/n1c2nc3ccccc3nc2c2c(=O)n(C3CCCC3)c(C)nc21	G9a inh 56.2µM
CN1CCN(CCOCCOc2ccc(Br)cc2Cl)CC1	Sfp PPTase inh 56.2µM (no result: G9a inh)

Compound activity from PubChem BioAssay.
